In PubChem BioAssay (Tox21):
Values joined by “and” are separate entries in the source; they are usually repeats but may differ in a detail not shown here. Equal entries are not always repeated. Inconclusive results are not listed. Entries that show only a call come without a potency. Some compounds were tested as several samples or in several runs, with calls that do not always agree. Active and inactive are the calls of the source. Unless noted, calls follow the shape of the dose curve; as a rule, active = well fitted cell-killing curve with a large enough effect in the repeat runs; inconclusive = weak or mixed curves, or effect the other way; inactive = no such curve, though single readings can be large or run the other way.

Target: Retinoic acid receptor RXR-alpha (Homo sapiens) (UniProt P19793)
Sequence (P19793 whole entry, looked up): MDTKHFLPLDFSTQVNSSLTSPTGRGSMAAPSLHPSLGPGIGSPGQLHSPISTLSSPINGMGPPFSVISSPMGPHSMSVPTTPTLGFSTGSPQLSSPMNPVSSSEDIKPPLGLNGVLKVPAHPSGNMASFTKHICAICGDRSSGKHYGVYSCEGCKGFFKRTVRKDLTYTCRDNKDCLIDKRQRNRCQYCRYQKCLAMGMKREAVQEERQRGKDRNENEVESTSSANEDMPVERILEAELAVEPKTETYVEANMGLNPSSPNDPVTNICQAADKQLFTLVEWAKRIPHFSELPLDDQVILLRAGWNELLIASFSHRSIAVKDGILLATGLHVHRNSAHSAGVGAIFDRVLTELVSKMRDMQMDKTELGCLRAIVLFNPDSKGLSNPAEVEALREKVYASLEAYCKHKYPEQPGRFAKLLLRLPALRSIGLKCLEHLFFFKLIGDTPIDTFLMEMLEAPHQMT
Test: qHTS assay to identify small molecule agonists of the RXR signaling pathway (AID 1159527; calls by dose curve; also: nearly all actives have a fitted effect of over 35% in size)
Conditions: HEK293T RXRa-UAS-bla, beta-lactamase ratio, 16 h; series mostly up to 76.8 µM
How it was run: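 GeneBLAzer RXR-alpha-UAS-bla HEK 293T cells in medium with 2% charcoal-stripped FBS, pre-incubated 5 hr at 37 C, then exposed to compounds 16 hr. Beta-lactamase reporter read by FRET substrate, 2 hr room temperature, 460/530 nm emission.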
Potency is read from the fitted curve at half-maximal effect.

Structure (SMILES) | Potency
Cc1cccc([N+](=O)[O-])c1C | inactive
Nc1ncnc2nc[nH]c12 | inactive
Cc1[nH]c(=O)c(C#N)cc1-c1ccncc1 | inactive
CN1C(C(=O)Nc2ccccn2)=C(O)c2ccccc2S1(=O)=O | inactive
c1ccc(Nc2ccccc2)cc1 | inactive
CC(C)Oc1ccc2c(=O)c(-c3ccccc3)coc2c1 | inactive
OC[C@H]1O[C@@H]2O[C@H]3[C@H](O)[C@@H](O)[C@@H](O[C@H]4[C@H](O)[C@@H](O)[C@@H](O[C@H]5[C@H](O)[C@@H](O)[C@@H](O[C@H]6[C@H](O)[C@@H](O)[C@@H](O[C@H]7[C@H](O)[C@@H](O)[C@@H](O[C@H]8[C@H](O)[C@@H](O)[C@@H](O[C@H]1[C@H](O)[C@H]2O)O[C@@H]8CO)O[C@@H]7CO)O[C@@H]6CO)O[C@@H]5CO)O[C@@H]4CO)O[C@@H]3CO | inactive
O=C(OCc1ccccc1)c1ccccc1O | inactive
Nc1ccc(Cl)cc1Cl | inactive
Cc1cccc(C(=O)O)c1 | 27.5 µM (active)
CC(C)CC(C)(O)C#CC(C)(O)CC(C)C (stereo not drawn) | 12.1 µM (active) and inactive
C=CC(C)(CCC=C(C)C)OC(C)=O (stereo not drawn) | inactive
c1ccc2cc(Nc3ccc(Nc4ccc5ccccc5c4)cc3)ccc2c1 | inactive
CN(C)c1nc(N(C)C)nc(N(C)C)n1 | inactive
CCCCNS(=O)(=O)c1ccccc1 | inactive
Brc1cc(Oc2cc(Br)c(Br)c(Br)c2Br)c(Br)c(Br)c1Br | inactive
C=C(C)C(=O)OCCOC(=O)C(=C)C | inactive
O=[N+]([O-])c1ccc2c(c1)Cc1ccccc1-2 | inactive
CC(C)OC=O | inactive
COc1ccc(C(=O)CC(=O)c2ccc(C(C)(C)C)cc2)cc1 | inactive

Structure (SMILES) | Potency
Cn1cnc([N+](=O)[O-])c1Sc1ncnc2nc[nH]c12 | inactive
O=CCc1ccccc1 | inactive
CCCCOCCOCCO | inactive
COc1ccc(OC)c(C(O)CNC(=O)CN)c1 (stereo not drawn) | inactive
C[Si](C)(C)O[Si](C)(C)C | inactive
CC(C)=CCCC(C)CCO (stereo not drawn) | inactive
CC(C(=O)O)c1cccc(C(=O)c2ccccc2)c1 (stereo not drawn) | inactive
O=C(c1ccccc1)c1ccccc1O | inactive
Cc1ccc2c(n1)Oc1ccc(C(C)C(=O)OCC(=O)N(C)C)cc1C2 (stereo not drawn) | inactive
CCC(C)(O)CCCC(C)C (stereo not drawn) | inactive
CCCC(=O)O | inactive
C[C@]12CCC(=O)C=C1CC[C@@H]1[C@@H]2C(=O)C[C@@]2(C)[C@H]1CC[C@]2(O)C(=O)CO | inactive
CCCCCCCCCCCO | inactive and 3.89 µM (active)
O=S(=O)(O)c1ccc(O)cc1 | inactive
CCC(C)c1ccccc1O (stereo not drawn) | inactive
Oc1ccc(O)cc1 | inactive
NC=O | inactive
Clc1nc(Cl)c(Cl)c(Cl)c1Cl | inactive
C#C[C@]1(O)CC[C@H]2[C@@H]3CCc4cc(OC)ccc4[C@H]3CC[C@@]21C | inactive

System: not listed separately
Test: qHTS assay to identify small molecule agonists of the RXR signaling pathway - cell viability counter screen (AID 1159529); also: nearly all actives have a fitted effect of over 50% in size
Conditions: RXR-alpha-bla HEK293T viability, CellTiter-Glo, 16 h; series mostly up to 76.8 µM
How it was run: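 RXR-alpha-UAS-bla HEK 293T cells in medium with 2% charcoal-stripped FBS were preincubated 5 hr, then exposed to compounds for 16 hr at 37 C. Viability was read as CellTiter-Glo luminescence after 30 min at room temperature.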

Structure (SMILES) | Potency
Cc1cccc([N+](=O)[O-])c1C | inactive
Nc1ncnc2nc[nH]c12 | inactive
Cc1[nH]c(=O)c(C#N)cc1-c1ccncc1 | inactive
CN1C(C(=O)Nc2ccccn2)=C(O)c2ccccc2S1(=O)=O | inactive
c1ccc(Nc2ccccc2)cc1 | inactive
CC(C)Oc1ccc2c(=O)c(-c3ccccc3)coc2c1 | inactive
OC[C@H]1O[C@@H]2O[C@H]3[C@H](O)[C@@H](O)[C@@H](O[C@H]4[C@H](O)[C@@H](O)[C@@H](O[C@H]5[C@H](O)[C@@H](O)[C@@H](O[C@H]6[C@H](O)[C@@H](O)[C@@H](O[C@H]7[C@H](O)[C@@H](O)[C@@H](O[C@H]8[C@H](O)[C@@H](O)[C@@H](O[C@H]1[C@H](O)[C@H]2O)O[C@@H]8CO)O[C@@H]7CO)O[C@@H]6CO)O[C@@H]5CO)O[C@@H]4CO)O[C@@H]3CO | 21.9 µM (active) and inactive
O=C(OCc1ccccc1)c1ccccc1O | inactive
Nc1ccc(Cl)cc1Cl | inactive
Cc1cccc(C(=O)O)c1 | inactive
CC(C)CC(C)(O)C#CC(C)(O)CC(C)C (stereo not drawn) | inactive
C=CC(C)(CCC=C(C)C)OC(C)=O (stereo not drawn) | inactive
c1ccc2cc(Nc3ccc(Nc4ccc5ccccc5c4)cc3)ccc2c1 | inactive
CN(C)c1nc(N(C)C)nc(N(C)C)n1 | inactive
CCCCNS(=O)(=O)c1ccccc1 | inactive
Brc1cc(Oc2cc(Br)c(Br)c(Br)c2Br)c(Br)c(Br)c1Br | 1.39 µM (active) and inactive
C=C(C)C(=O)OCCOC(=O)C(=C)C | inactive
O=[N+]([O-])c1ccc2c(c1)Cc1ccccc1-2 | inactive
CC(C)OC=O | inactive
COc1ccc(C(=O)CC(=O)c2ccc(C(C)(C)C)cc2)cc1 | inactive

Structure (SMILES) | Potency
Cn1cnc([N+](=O)[O-])c1Sc1ncnc2nc[nH]c12 | inactive
O=CCc1ccccc1 | inactive
CCCCOCCOCCO | inactive
COc1ccc(OC)c(C(O)CNC(=O)CN)c1 (stereo not drawn) | inactive
C[Si](C)(C)O[Si](C)(C)C | inactive
CC(C)=CCCC(C)CCO (stereo not drawn) | inactive
CC(C(=O)O)c1cccc(C(=O)c2ccccc2)c1 (stereo not drawn) | inactive
O=C(c1ccccc1)c1ccccc1O | inactive
Cc1ccc2c(n1)Oc1ccc(C(C)C(=O)OCC(=O)N(C)C)cc1C2 (stereo not drawn) | inactive
CCC(C)(O)CCCC(C)C (stereo not drawn) | inactive
CCCC(=O)O | inactive
C[C@]12CCC(=O)C=C1CC[C@@H]1[C@@H]2C(=O)C[C@@]2(C)[C@H]1CC[C@]2(O)C(=O)CO | inactive
CCCCCCCCCCCO | inactive
O=S(=O)(O)c1ccc(O)cc1 | inactive
CCC(C)c1ccccc1O (stereo not drawn) | inactive
Oc1ccc(O)cc1 | inactive
NC=O | inactive
Clc1nc(Cl)c(Cl)c(Cl)c1Cl | inactive
C#C[C@]1(O)CC[C@H]2[C@@H]3CCc4cc(OC)ccc4[C@H]3CC[C@@]21C | inactive
